Data taken from publication PMC7819943, “Rice protein-binding microarrays: a tool to detect cis-acting elements near promoter regions in rice”.
In all, about 68,000 sequences were measured (“fluorescence intensity (a.u.)”: median about 9,100, highest 2% from about 16,000 on). This excerpt belongs to a sample that is enriched for the highest values.

The sequences below were run against OsWRKY34 (Oryza sativa, UniProt Q0JBA9 1-250) (assay: protein-binding microarray (RPBM); PBS, 2% BSA, 51.3 ng/ul salmon testes DNA, 50 uM zinc acetate, 200 nM TF, 25 C, 1 h; high values mean tight binding). Conditions: protein: recombinant; tags: N-terminal polyhistidine and DsRed monomer fusion (pET32a); label: CyDye5-dUTP incorporated in the synthesized complementary strand; 3' TTTTT single-stranded linker to array surface; dsDNA, one strand shown.
Sequence of OsWRKY34 (Q0JBA9 entry or part of it): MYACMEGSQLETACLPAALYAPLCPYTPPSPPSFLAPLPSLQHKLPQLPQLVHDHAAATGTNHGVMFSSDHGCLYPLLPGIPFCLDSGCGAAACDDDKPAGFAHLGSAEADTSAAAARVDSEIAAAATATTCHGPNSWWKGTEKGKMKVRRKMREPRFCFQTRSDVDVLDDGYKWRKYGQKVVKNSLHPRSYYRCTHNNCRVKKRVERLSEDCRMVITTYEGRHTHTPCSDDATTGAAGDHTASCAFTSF
Procedure, shortened: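 Binding signal here means per-feature fluorescence intensity in arbitrary units. The values were read on an Axon 4000B scanner after a custom Agilent array, double-stranded by primer extension with Cy5-dUTP, was incubated with 200 nM protein at 25 °C for 1 h in PBS with 2% BSA, salmon testes DNA and 50 µM zinc acetate, then washed. The proteins were transcription factors with an N-terminal polyhistidine tag and DsRed, expressed in E. coli BL21-CodonPlus and purified on Ni–NTA.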

Sequence	binding signal
GCCATCCTCCGCGACGCACATCGTCCGTCCCACCACGATGCGGAGTCACCTAGTGCAG	10400 fluorescence intensity (a.u.)
CAAGTTATTGACTTTTGGTCATGATGTTACTATTCATCTTCGGAGTCACCTAGTGCAG	9120 fluorescence intensity (a.u.)
ACTCACCTCTCTCATCTTTCGTGCACACATTTTTCAATTTCGGAGTCACCTAGTGCAG	17700 fluorescence intensity (a.u.)
CTTCTAAACATAGCTTCCACAATCGTCTCCGGGCCCTTCTCGGAGTCACCTAGTGCAG	8320 fluorescence intensity (a.u.)
GGAGGAGAGCTTGGTGGTGCGCTGATCGGCGGATGCGGGGCGGAGTCACCTAGTGCAG	8490 fluorescence intensity (a.u.)
GGCGTGTTGGTGTGCGTGGATTGGGTGGGTGAGGAGGATGCGGAGTCACCTAGTGCAG	13000 fluorescence intensity (a.u.)
GTGCTACTCCATATACGTATGGCTGGTTTGGTTGGTTGAGCGGAGTCACCTAGTGCAG	21400 fluorescence intensity (a.u.)
TCCTTGCTCCATCAGTATTACACCACCCAACACAAGCTCACGGAGTCACCTAGTGCAG	8870 fluorescence intensity (a.u.)
GATGGACATTGTTTGCCATCACCGTCAACGACCGTTGACTCGGAGTCACCTAGTGCAG	12900 fluorescence intensity (a.u.)
GGTTTTTCCTAGTTTTGAGATTTACGTGCTATTTTGTGAACGGAGTCACCTAGTGCAG	8950 fluorescence intensity (a.u.)
CGTTGGAACGTGCGGGTGTGGGGAAACTGAGGGTGAGGATCGGAGTCACCTAGTGCAG	8600 fluorescence intensity (a.u.)
GGTCAAATTCTCATTTTGCAATATCCCACAGCTAATTACACGGAGTCACCTAGTGCAG	9540 fluorescence intensity (a.u.)
CAAGGTTTGTTTTCTTATCAGTTACTACTGCTTTTGTGGTCGGAGTCACCTAGTGCAG	11100 fluorescence intensity (a.u.)
GCGGGAGGAGAGCGGCGGGCGGCGGGCGGCGGCGGCTGTGCGGAGTCACCTAGTGCAG	9520 fluorescence intensity (a.u.)
GCCGAGGGCGCCGCCGGCGTCGTCCGAGCTGTGCCGCGCGCGGAGTCACCTAGTGCAG	8640 fluorescence intensity (a.u.)
TCCATCGCGCGTCGTCTCCACCTTTGTTGCTTGTGCCACCCGGAGTCACCTAGTGCAG	10200 fluorescence intensity (a.u.)
GCTATGAGATTTATATATTTTTTTGTCCTGGGCTTCTTTTCGGAGTCACCTAGTGCAG	9510 fluorescence intensity (a.u.)
TACCTGATTTGTGCATATGTTTCTTTCTGTTTTGCCCTTACGGAGTCACCTAGTGCAG	8170 fluorescence intensity (a.u.)
CTAATACGTGGGTCTCACTATTGTCTTCTTGTTTGACTGACGGAGTCACCTAGTGCAG	10700 fluorescence intensity (a.u.)

Sequence	binding signal
CCTGTTTTTTGTTTTTGGTGGTGGTTCCGTCTCGGTTAATCGGAGTCACCTAGTGCAG	9840 fluorescence intensity (a.u.)
TCTACTTTTCTCCACTCTTTTGCTATAGGGGCTGGGGTGGCGGAGTCACCTAGTGCAG	14200 fluorescence intensity (a.u.)
GGAGGGGACGACGATGGTGGGGTGGGTGGTGTCCGGGGTGCGGAGTCACCTAGTGCAG	19100 fluorescence intensity (a.u.)
TGTTCTCTCCTGCCTCCACACTTTCTGGCACGGTACAAAACGGAGTCACCTAGTGCAG	8370 fluorescence intensity (a.u.)
CGTCTTGTCTTGGCGTATGTTGGCTTGTATGTTGTTCCGTCGGAGTCACCTAGTGCAG	10500 fluorescence intensity (a.u.)
CGACATCTCTGAAACATTTCTCCTCGACCACGGCAACCCACGGAGTCACCTAGTGCAG	8630 fluorescence intensity (a.u.)
CGCCGTTGACTTTTTTAAAAATGTTTGACCGTTCCTCTTACGGAGTCACCTAGTGCAG	20900 fluorescence intensity (a.u.)
AGCTTCTTTTTCTGTGATAGCAATACTGCCTCGAGGAGGACGGAGTCACCTAGTGCAG	8950 fluorescence intensity (a.u.)
GCTGCACAGCTAGTCAACACAAGCTAGTCAAACCGTTGACCGGAGTCACCTAGTGCAG	19200 fluorescence intensity (a.u.)
TTTCTTAGCTATGTCCTAATTTATTACTGTGCATGTTTCTCGGAGTCACCTAGTGCAG	10900 fluorescence intensity (a.u.)
CCTCCGTTTTTAAATATTTGATGCCGTTGACTTTTTAAAACGGAGTCACCTAGTGCAG	19900 fluorescence intensity (a.u.)
AATGCAACCATTAAGTTGTCGTTTAGTTGACTTTGTCTACCGGAGTCACCTAGTGCAG	8690 fluorescence intensity (a.u.)
CAGACCTGGAGGTTGTTGCCCTTGATGTGCGCCCAGATGACGGAGTCACCTAGTGCAG	8470 fluorescence intensity (a.u.)
TTTTCTCATATGTTTGACCATTCGTCTTATTCAAAAAATTCGGAGTCACCTAGTGCAG	9000 fluorescence intensity (a.u.)
ACCATCCAGCGCGTAACCGATTCCCTGTACATTCGGCCGCCGGAGTCACCTAGTGCAG	9080 fluorescence intensity (a.u.)
CCCAGTTTTATTTCTGCAGTTCATTTTATGAGAGCATTCTCGGAGTCACCTAGTGCAG	8120 fluorescence intensity (a.u.)
TTGACATCCTACGTTTGTGTTCCTCGTCACTCCACTATCGCGGAGTCACCTAGTGCAG	8040 fluorescence intensity (a.u.)
GTTTGTCAAAAAGTCAACGGCGTCATATATTATACGGAGGCGGAGTCACCTAGTGCAG	18800 fluorescence intensity (a.u.)
GGCGGCGGCGGCGGGGCGGCGTGGCGCCGAGGGAGGGGAACGGAGTCACCTAGTGCAG	12500 fluorescence intensity (a.u.)

Sequence	binding signal
GAATTTTGCTTTGGTTCAACCTTTTTTCTCTTCTTTCTCTCGGAGTCACCTAGTGCAG	9740 fluorescence intensity (a.u.)
ATGTGTGGATTTATAAGGGTGAGTATATGTGTTTCGGGAACGGAGTCACCTAGTGCAG	8140 fluorescence intensity (a.u.)
GAGGCGGGTGATAGCGCGGTGGGGCGGTGGCGGCGGTGGACGGAGTCACCTAGTGCAG	13000 fluorescence intensity (a.u.)
TTTCTAGATGTCTACGCGTTATCAGCATGTTGATGTCTACCGGAGTCACCTAGTGCAG	8460 fluorescence intensity (a.u.)
AGTCTGAGCCACCTTTCATTACCCATCCAAGATTCGGTTTCGGAGTCACCTAGTGCAG	8900 fluorescence intensity (a.u.)
TCCTCTTCTTTTCTCTCCCTCCGCCACTCGACGCCCAACCCGGAGTCACCTAGTGCAG	9310 fluorescence intensity (a.u.)
GGGTGTAATTTTTGTTTTACATGTACGGAATTTTTTACTCCGGAGTCACCTAGTGCAG	10800 fluorescence intensity (a.u.)
GAATTCATACTTTTTCCTATATTTATCTTTGGCCTTAATCCGGAGTCACCTAGTGCAG	8560 fluorescence intensity (a.u.)
TTGTAAGTTAGGGACCTGTTGTATCTGATTTTTTGGTTGACGGAGTCACCTAGTGCAG	8210 fluorescence intensity (a.u.)
ACTGAGTACTGTTCGGTTGGGTCTGGCATCGGATGTTTCCCGGAGTCACCTAGTGCAG	8340 fluorescence intensity (a.u.)
TCTTGTTCATTTCTCTCTTGCTCCGGCTCGCCTCGCATCGCGGAGTCACCTAGTGCAG	8300 fluorescence intensity (a.u.)
ACCTCTTCCTCGACGCCGCCGCCGACCACCACCCCGCCGGCGGAGTCACCTAGTGCAG	8670 fluorescence intensity (a.u.)
CAGTTTCCACCCTGGGTGGGGTGGGGCCCACCTGTCGGGGCGGAGTCACCTAGTGCAG	9940 fluorescence intensity (a.u.)
GGCTCGTCGGAGTAGGGGCGCTCGGGGTATGGGGCTCGGCCGGAGTCACCTAGTGCAG	20400 fluorescence intensity (a.u.)
TAGAAGAGCGCGTTGACACCGTTGACTTTGGATTTTCCGTCGGAGTCACCTAGTGCAG	18700 fluorescence intensity (a.u.)
CCATCCCGCCGCCACCGCCGCCGCCGCCGCCTCATCCTCCCGGAGTCACCTAGTGCAG	9300 fluorescence intensity (a.u.)
GGTGATCTTTGTATTCTTTTTCTGCAGCGAACATATAGCTCGGAGTCACCTAGTGCAG	16300 fluorescence intensity (a.u.)
CCCGTGCTCTTTGTAGATTTACTACCTTTGGACTTGACCTCGGAGTCACCTAGTGCAG	11200 fluorescence intensity (a.u.)
